The results in this text go back to PubChem BioAssay.

Assay [1] is described as follows: compounds binding Alexa647 anti-His antibody – biochemical, small-molecule microarray, 635 nm fluorescence, artefact control for SMM control protein annotation, primary screen (AID 1128).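 Further: score merges feature fluorescence with signal-to-noise for each printed compound spot.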 Particulars: higher = more signal.
The subject of assay [2] is Human papillomavirus type 1a E7 protein (residues 1-88). Nature of the assay: HPV1a E7 small-molecule binders, primary screen, biochemical, small-molecule microarray, residues 1-88, 635 nm (AID 1129). The settings on record: small-molecule microarray binding, fluorescence 635 nm; higher = more signal.
For assay [3], the target named is Focal adhesion kinase 1 (Homo sapiens) (UniProt Q05397). Kind of assay: PTK2 protein binding on printed compound slides – biochemical, small-molecule microarray, 635/667 nm fluorescence, BSA, DTT, primary screen (AID 1130).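 Further: composite of spot emission at 667 nm and signal to noise over triplicate slides.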 Particulars: 635 nm fluorescence, higher = more signal.
The test system of assay [4] is Fibrinogen (Alexa647-labelled). Nature of the assay: Alexa647-fibrinogen binding to printed small molecules – biochemical, small-molecule microarray, 635/667 nm fluorescence, artefact control for SMM control-protein annotation, profiling panel (AID 1131).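 Further: z-score merges 667 nm fluorescence with per-spot signal-to-noise over triplicate slides.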 The settings on record: fibrinogen-A647 binding fluorescence, higher = more signal.
For assay [5], the target named is Follistatin (Homo sapiens) (UniProt P19883). Nature of the assay: FST protein binding to printed compounds – biochemical, small-molecule microarray, 635/667 nm fluorescence, primary screen (AID 1132). The settings on record: 635 nm fluorescence, higher = more signal.
The target of assay [6] is Fibroblast growth factor 2 (Homo sapiens) (UniProt P09038). Kind of assay: basic fibroblast growth factor binding to printed compounds – biochemical, small-molecule microarray, 635/667 nm fluorescence, primary screen (AID 1133). The settings on record: FGF2, fluorescence 635/667, higher = more signal.
A short description of assay [7]: JC-1 mitochondrial potential readout, lung cancer cells – cell-based, A549, JC-1 fluorescence, basal, 24 h, 100 nL, profiling panel (AID 1138).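 Further: A549 lung adenocarcinoma cells under basal conditions with no added stimulus; test concentration not given here.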 Particulars: higher = more signal.
Assay [8] relates to Lefty1. Kind of assay: Lefty1 protein binding to printed compounds – biochemical, small-molecule microarray, 635/667 nm fluorescence, primary screen (AID 1139). Particulars: fluorescence 635/667, higher = more signal.
Assay [9] has as its system wheat germ agglutinin (Triticum aestivum), Alexa647-labelled. Kind of assay: Alexa647-WGA lectin binding to printed small molecules – biochemical, small-molecule microarray, 635/667 nm fluorescence, artefact control for SMM control-protein annotation, profiling panel (AID 1140).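 Further: score merges 667 nm feature emission with signal to noise over triplicate slides.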 Particulars: WGA-A647 binding, 635 nm fluorescence, higher = more signal.
For assay [10], the target named is Luciferin 4-monooxygenase (Photinus pyralis) (UniProt P08659). Kind of assay: inhibition of purified Photinus pyralis luciferase – biochemical, luminescence, purified enzyme, 2006 set, primary screen (AID 1141).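 Further: cell-free assay with purified firefly luciferase at 100 ng per well in PBS; test concentration not given here.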 The settings on record: purified firefly luciferase, SteadyGlo luminescence, 30 min; higher = more signal, called active from +8 up or from −8 down.
In assay [11] the test system is Wnt5a (protein binding on small-molecule microarray). Nature of the assay: small molecules binding Wnt5a protein – biophysical, small-molecule microarray, 635/667 nm fluorescence, primary screen (AID 1142).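 Further: fluorescence read at 667 nm with signal to noise per printed feature.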 Particulars: 635 nm fluorescence, higher = more signal.
Assay [12] can be described thus: ATP-based viability of Huh7 replicon cells – cell-based, CellTiter-Glo luminescence, basal, 48 h, cytotoxicity control for HCV replication inhibitor project, primary screen (AID 1143).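 Further: Huh7 hepatoma cells carrying a hepatitis C replication reporter with no stimulus; test concentration not given here.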 The settings on record: higher = more signal, called active from +8 up or from −8 down. A general note: Replicon systems follow genome replication, usually without infectious particles.

A short description of assay [13]: Pseudomonas biofilm growth suppression – PAO1 strain, BacTiter-Glo luminescence, LB-PBS, primary screen (AID 1144). Particulars: P. aeruginosa PAO1 biofilm, 12 h, higher = more signal.
Assay [14] can be described thus: basal CRE-LacZ reporter activity in PC12 – cell-based, unstimulated, primary screen (AID 1145). Particulars: no forskolin, luminescence, 4.5 h, higher = more signal, called active from +8 up or from −8 down.
A short description of assay [15]: forskolin-driven CRE-LacZ activity in PC12 – cell-based, CRE-LacZ reporter, forskolin-stimulated, primary screen (AID 1146).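 Further: PC12 cells with 6xCRE LacZ reporter stimulated by forskolin 10 µM; beta-galactosidase reporter signal reflecting CREB driven transcription.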 Particulars: luminescence, 4.5 h, higher = more signal, called active from +8 up or from −8 down.
The target of assay [16] is Streptavidin (Streptomyces avidinii) (UniProt P22629). Kind of assay: compounds binding control protein streptavidin – biophysical, small-molecule microarray, 635/667 nm fluorescence, artefact control for SMM compound annotation, primary screen (AID 1147).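 Further: signal reflects streptavidin binding to arrayed compounds as a control protein.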 The settings on record: higher = more signal.
Assay [17] is described as follows: probe aInhba binding on compound microarray – biochemical, small-molecule microarray, 635/667 nm fluorescence, primary screen (AID 1148).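 Further: score merges 667nm spot fluorescence with signal-to-noise for antibody binding to printed compounds.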 The settings on record: higher = more signal.
Assay [18] concerns the target Torsin-1A (Homo sapiens) (UniProt O14656). Nature of the assay: TOR1A wild-type binding on microarray – cell lysate, small-molecule microarray, lysate, 635/667 nm, primary screen (AID 1149). The settings on record: COS7 hTOR1A-WT lysate, 635 nm fluorescence, higher = more signal.
Assay [19] has the same target. Kind of assay: torsin A mutant lysate binding on microarrays – cell lysate, small-molecule microarray, COS7 lysate, 635/667 nm fluorescence, primary screen (AID 1150).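 Further: score pools 667 nm emission and signal to noise measuring lysate protein binding.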 The settings on record: COS7 hTOR1A mutant lysate, 635 nm fluorescence, higher = more signal.
The test system of assay [20] is Sonic hedgehog protein (Shh). Kind of assay: Sonic hedgehog microarray binding compounds – biochemical, small-molecule microarray, 635/667 nm fluorescence, primary screen (AID 1151).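 Further: Shh protein binding to compounds spotted on small-molecule microarray slides; score combines spot fluorescence intensity with signal-to-noise across triplicate slides.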 Particulars: 635 nm fluorescence, higher = more signal.

Molecules are shown by their SMILES. Calls of active or inactive are those of the source. Unless noted, how the calls were made is not given here.

Sequence of Luciferin 4-monooxygenase (Photinus pyralis) (P08659 whole entry, looked up): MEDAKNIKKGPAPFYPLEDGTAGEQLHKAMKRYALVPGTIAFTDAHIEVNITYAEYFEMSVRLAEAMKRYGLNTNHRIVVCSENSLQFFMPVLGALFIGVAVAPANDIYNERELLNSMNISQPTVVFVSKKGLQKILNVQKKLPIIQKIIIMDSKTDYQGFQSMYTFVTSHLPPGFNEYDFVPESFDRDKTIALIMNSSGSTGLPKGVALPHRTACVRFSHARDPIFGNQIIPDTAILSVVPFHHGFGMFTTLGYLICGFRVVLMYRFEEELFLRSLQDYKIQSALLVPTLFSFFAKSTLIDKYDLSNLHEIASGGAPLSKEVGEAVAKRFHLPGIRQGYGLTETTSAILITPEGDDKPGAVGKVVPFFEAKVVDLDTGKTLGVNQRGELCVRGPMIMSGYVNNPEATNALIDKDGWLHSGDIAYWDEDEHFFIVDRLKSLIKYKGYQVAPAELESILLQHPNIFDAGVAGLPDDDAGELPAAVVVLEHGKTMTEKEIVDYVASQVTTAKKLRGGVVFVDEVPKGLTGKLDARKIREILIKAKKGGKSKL
Sequence of Torsin-1A (Homo sapiens) (O14656 whole entry, looked up): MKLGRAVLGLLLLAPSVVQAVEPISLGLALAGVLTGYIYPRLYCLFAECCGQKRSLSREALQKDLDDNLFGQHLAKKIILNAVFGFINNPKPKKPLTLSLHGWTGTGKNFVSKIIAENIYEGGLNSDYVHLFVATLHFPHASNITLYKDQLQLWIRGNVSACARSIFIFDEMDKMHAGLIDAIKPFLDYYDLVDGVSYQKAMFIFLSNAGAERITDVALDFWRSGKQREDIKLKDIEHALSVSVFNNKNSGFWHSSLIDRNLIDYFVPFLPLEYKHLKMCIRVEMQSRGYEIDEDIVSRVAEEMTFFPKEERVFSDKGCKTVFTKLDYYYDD
Sequence of Follistatin (Homo sapiens) (P19883 whole entry, looked up): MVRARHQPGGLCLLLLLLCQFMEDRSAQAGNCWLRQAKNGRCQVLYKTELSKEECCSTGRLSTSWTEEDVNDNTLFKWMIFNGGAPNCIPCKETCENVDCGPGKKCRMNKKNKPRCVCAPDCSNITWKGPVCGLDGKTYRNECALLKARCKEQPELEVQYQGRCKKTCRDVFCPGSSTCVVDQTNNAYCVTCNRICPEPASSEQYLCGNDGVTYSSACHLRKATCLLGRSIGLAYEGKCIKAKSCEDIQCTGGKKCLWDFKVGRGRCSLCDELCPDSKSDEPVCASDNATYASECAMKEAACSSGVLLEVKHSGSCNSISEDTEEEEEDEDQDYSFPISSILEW
Sequence of Streptavidin (Streptomyces avidinii) (P22629 whole entry, looked up): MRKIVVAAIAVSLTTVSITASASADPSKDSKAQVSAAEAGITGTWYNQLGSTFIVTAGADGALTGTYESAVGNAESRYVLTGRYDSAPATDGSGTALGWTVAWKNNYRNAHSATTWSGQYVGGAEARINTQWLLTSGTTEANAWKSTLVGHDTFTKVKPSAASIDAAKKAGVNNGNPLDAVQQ
Sequence of Focal adhesion kinase 1 (Homo sapiens) (Q05397 whole entry, looked up): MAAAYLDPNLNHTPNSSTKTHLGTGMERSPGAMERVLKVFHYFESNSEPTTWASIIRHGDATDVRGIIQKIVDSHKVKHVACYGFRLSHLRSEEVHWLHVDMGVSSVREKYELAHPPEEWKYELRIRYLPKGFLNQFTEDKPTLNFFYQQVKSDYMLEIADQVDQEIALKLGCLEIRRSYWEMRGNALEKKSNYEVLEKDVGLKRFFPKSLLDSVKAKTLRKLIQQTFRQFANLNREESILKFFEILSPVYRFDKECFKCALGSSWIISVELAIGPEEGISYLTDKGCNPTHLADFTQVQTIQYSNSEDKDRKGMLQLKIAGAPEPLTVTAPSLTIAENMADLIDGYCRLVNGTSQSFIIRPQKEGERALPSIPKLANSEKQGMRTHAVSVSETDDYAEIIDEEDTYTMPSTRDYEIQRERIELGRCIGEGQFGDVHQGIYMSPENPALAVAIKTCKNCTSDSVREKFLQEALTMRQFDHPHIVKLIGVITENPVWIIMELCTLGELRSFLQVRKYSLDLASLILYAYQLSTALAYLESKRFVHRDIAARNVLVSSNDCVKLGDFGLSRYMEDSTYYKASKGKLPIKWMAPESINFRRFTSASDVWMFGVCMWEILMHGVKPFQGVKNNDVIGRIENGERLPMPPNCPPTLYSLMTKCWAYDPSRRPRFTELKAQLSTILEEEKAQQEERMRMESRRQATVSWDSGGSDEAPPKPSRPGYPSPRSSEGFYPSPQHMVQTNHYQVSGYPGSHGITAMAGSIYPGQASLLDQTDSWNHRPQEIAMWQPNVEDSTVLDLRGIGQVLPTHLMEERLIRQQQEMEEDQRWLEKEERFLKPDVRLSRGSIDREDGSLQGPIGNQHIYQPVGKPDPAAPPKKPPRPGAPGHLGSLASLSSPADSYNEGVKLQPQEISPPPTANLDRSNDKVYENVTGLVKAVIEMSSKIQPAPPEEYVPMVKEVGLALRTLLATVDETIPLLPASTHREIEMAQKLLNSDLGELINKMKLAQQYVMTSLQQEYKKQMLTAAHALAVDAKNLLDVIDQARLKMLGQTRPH
Sequence of Fibroblast growth factor 2 (Homo sapiens) (P09038 whole entry, looked up): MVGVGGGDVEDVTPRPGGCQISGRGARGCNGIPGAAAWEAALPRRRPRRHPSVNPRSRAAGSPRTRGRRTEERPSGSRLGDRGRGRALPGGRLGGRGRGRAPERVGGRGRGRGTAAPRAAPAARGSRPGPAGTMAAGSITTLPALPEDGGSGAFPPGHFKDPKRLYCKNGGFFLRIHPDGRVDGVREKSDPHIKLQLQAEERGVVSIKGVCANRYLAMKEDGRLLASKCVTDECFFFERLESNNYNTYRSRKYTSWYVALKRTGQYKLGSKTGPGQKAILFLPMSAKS

Regarding `COC(=O)c1c(CC[C@@H](CO)NC(=O)N[C@H](Cc2ccccc2)Cn2cc(-c3ccccc3N)nn2)oc(C(C)=O)c1C(=O)OC`, the composite z-score was 1.35 in assay [1]; 1.17 in [2]; -0.422 in [3]; 0.323 in assay [4]; 0.629 in assay [5]; 0.237 in [6]. Also, the composite z-score was 0.348 in assay [8]; 1.14 in assay [9]; -0.0029 in [11]; 2.14 in assay [16]; 0.449 in assay [17]; 0.481 in assay [18]. For the same compound, the composite z-score in assay [19] turned out to be 0.794; in assay [20], 0.352. The z-score in assay [7] is 0.34; in assay [10], -0.197 (inactive); in [12] it was -0.145 (inactive); in assay [13], 0.41 (inactive); in assay [14] it was 3.84 (inactive); in [15], -0.687 (inactive).

Consider `O=C1[C@H]2[C@H]3[C@H](O)[C@H](O)CC(=NO[C@@H]4O[C@H](CO)[C@@H](O)[C@H](O)[C@H]4O)[C@@H]3CC[C@H]2C(=O)N1Cc1ccc2c(c1)OCO2`, for which the composite z-score in [1] came out at 0.715; in [2], 0.782; in assay [3] it was 0.293; in assay [4] it was 0.78; in assay [5], 0.449; in assay [6] it was 0.289. For the same compound, the composite z-score in [8] is 0.716; in assay [9], 0.63; in [11], 0.163; in assay [16], 0.335; in assay [17] it was -0.0506; in assay [18], 0.35. For the same compound, the composite z-score amounted to 0.254 in assay [19] and 0.666 in assay [20]. The z-score in [7] was -0.789; in [10] it was 0.949 (inactive); in assay [12], 0.548 (inactive); in assay [13], 0.572 (inactive); in [14], 0.245 (inactive); in [15] it was 0.366 (inactive).

For the compound `O=C1[C@H]2[C@H]3[C@H](O)[C@H](O)CC(=NO[C@@H]4O[C@H](CO)[C@@H](O)[C@H](O)[C@H]4O)[C@@H]3CC[C@H]2C(=O)N1c1ccc(F)cc1F`, the composite z-score in [1] is 0.537; in assay [2], 0.534; in assay [3], -0.33; in assay [4], 0.273; in [5], 0.438; in assay [6], 0.209. For the same compound, the composite z-score in assay [8] was 0.386; in assay [9] it was 0.0553; in assay [11], 0.166; in assay [16] it was 0.38; in assay [17], -0.0719; in assay [18], 0.851. The results for the composite z-score in [19] and in assay [20] were 1.1 and 0.51, respectively. For the same compound, the z-score in [7] is 0.242; in assay [10], 0.523 (inactive); in assay [12] it was 0.115 (inactive); in [13], 0.593 (inactive); in [14] it was 0.0711 (inactive); in assay [15], 0.767 (inactive).

In the case of `CC(C)CN1CCc2nc(-c3ccccc3)c3c(c2CC1)CO[C@@H](C)C3`, the composite z-score is 0.21 in assay [1]; 0.103 in assay [2]; 0.101 in assay [3]; 0.418 in assay [4]; 0.587 in assay [5]; 0.478 in assay [6]. Further, the composite z-score in [8] is 0.435; in assay [9] it was 0.22; in [11], 0.134; in [16] it was -0.2; in assay [17], 0.255; in assay [18], 0.531. For the same compound, the figures for the composite z-score in assay [19] and in assay [20] were 0.954 and 1.53, respectively. Also, the z-score is 0.186 in assay [7]; -0.227 (inactive) in assay [10]; -0.388 (inactive) in [12]; -0.705 (inactive) in [13]; 0.738 (inactive) in [14]; -1.26 (inactive) in assay [15].

Turning to `CC(CCN1CCc2nc(-c3ccccc3)c(-c3ccccc3)cc2C1)=NO[C@@H](C)c1cn([C@H](CO)Cc2ccccc2)nn1`, the composite z-score in assay [1] was -0.0253; in assay [2], 0.219; in assay [3], 0.0807; in assay [4], 0.929; in assay [5] it was 0.408; in assay [6], 0.453. The composite z-score in [8] was 0.342; in [9] it was 0.706; in [11], -0.107; in assay [16] it was 0.52; in [17] it was 0.0131; in [18], 1.62. Also, the composite z-score in [19] is 0.482; in assay [20], 1.25. Further, the z-score in assay [7] is 1.22; in assay [10] it was -1.77 (inactive); in assay [12], -0.802 (inactive); in assay [13] it was -0.414 (inactive); in [14], 0.573 (inactive); in [15], -0.795 (inactive).
